Assay results: PubChem BioAssay AID624330 (Southern Research Specialized Biocontainment Screening …, 2012)
Out of some 340,000 compounds screened, about 2,100 (0.62%) were called active.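 The calls were made as follows: active = first-screen hits whose inhibition reached a set limit at any dose in the follow-up dose series; inconclusive = inhibition above the set first-screen limit but never retested; inactive = the rest.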 The list is a sample of the results. Measured potencies and affinities stand elsewhere.

biological target: Rac GTPase-activating protein 1 (Homo sapiens) (UniProt Q9H0H5); test: MgcRacGAP GTPase-activating activity inhibitors, confirmation, biochemical, ADP Hunter fluorescence, primary and confirmatory (AID 624330); settings: MgcRacGAP-stimulated Rac1 GTP hydrolysis, at 30 µM, stronger effect = higher value, GST-tagged Rac1 F28L mutant substrate;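 also: fluorescence reports GDP produced by GAP-driven GTP hydrolysis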
Sequence (Q9H0H5 whole entry, looked up): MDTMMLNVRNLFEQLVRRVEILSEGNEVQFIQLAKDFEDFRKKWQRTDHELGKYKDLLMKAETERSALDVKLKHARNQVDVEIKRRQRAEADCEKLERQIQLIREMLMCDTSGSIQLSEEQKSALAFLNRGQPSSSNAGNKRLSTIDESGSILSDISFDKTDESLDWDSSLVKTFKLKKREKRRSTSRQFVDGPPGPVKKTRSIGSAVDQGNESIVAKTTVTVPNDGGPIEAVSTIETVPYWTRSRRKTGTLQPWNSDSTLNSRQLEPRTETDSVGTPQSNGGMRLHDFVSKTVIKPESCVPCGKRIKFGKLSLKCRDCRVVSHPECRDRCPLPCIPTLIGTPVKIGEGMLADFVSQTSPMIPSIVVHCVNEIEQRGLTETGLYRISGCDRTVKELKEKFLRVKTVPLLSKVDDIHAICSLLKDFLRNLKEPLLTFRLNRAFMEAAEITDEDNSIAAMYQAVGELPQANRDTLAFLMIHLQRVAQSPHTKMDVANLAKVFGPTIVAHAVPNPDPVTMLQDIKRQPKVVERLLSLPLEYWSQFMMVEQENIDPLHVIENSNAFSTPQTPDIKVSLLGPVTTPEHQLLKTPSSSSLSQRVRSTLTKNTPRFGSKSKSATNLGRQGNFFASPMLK

inhibition, inactive:
OC1CCN(Cc2cn(Cc3ccccc3)nc2-c2cc3ccccc3o2)CC1 5.47%
O=C(Nc1ccc(Cl)cc1)Nc1nnc(CSCc2ccccc2Cl)s1 12.1%
CN(C(=O)COc1ccccc1)c1ccc([N+](=O)[O-])cc1 7.5%
Cc1ccccc1OCCNC(=O)c1ccco1 3.61%
Cc1ccc(C(=O)NCC(C)NC(=O)c2ccc(C)c(C)c2)cc1C (stereo not given) 4.02%
CCOc1ccc(N2CC(C(=O)NCc3ccco3)CC2=O)cc1 (stereo not given) -1.21%
Cc1onc(-c2ccccc2)c1C(=O)NC(=S)NNC(=O)c1ccncc1 0.31%
CCCN(C(=O)Cc1csc(-c2ccccc2)n1)C1CCS(=O)(=O)C1 (stereo not given) 4.87%
CCOC(=O)c1c(NC(=O)CSc2cccc[n+]2[O-])sc(C(=O)Nc2ccccc2)c1C 7.58%
CCOC(=O)c1c(NC(=O)CN2CCN(C)CC2)sc(C(=O)Nc2ccccc2)c1C 8.53%
CCOc1ccc(S(=O)(=O)Nc2ccccc2C(=O)Nc2ccccc2N2CCOCC2)cc1 1.24%
Cc1ccc(OC(=O)c2cccc(S(=O)(=O)N3CCN(C)CC3)c2)c(Br)c1 10%
CCOc1ccc(C2NC(=O)C(C#N)=C(S)N2c2ccc(C)cc2)cc1OC (stereo not given) 51%
COc1ccc(N2C(S)=C(C#N)C(=O)NC2c2ccc(OC)c(OC)c2)cc1 (stereo not given) 29%
Cc1cc(C)c2[nH]c(=O)c(CN(CC3CCCO3)C(=S)NCc3ccco3)cc2c1 (stereo not given) 10.7%
CN(CC(=O)Nc1ccc(S(=O)(=O)N2CCCC2)cc1)Cc1cccc(Cl)c1Cl 4.27%
Cc1ccc(CN2CC(C(=O)Nc3nc(C)cs3)CC2=O)cc1 (stereo not given) -0.43%
CCn1c2ccccc2c2cc(NC(=O)CN3CCCC3)ccc21 5.72%
Clc1ccc(OCCCCN2CCCCC2)cc1 28.9%
OC(COc1ccc(Cl)cc1)CN1CCCCC1 (stereo not given) -6.24%
COc1ccc(OCC#CCNC(C)(C)C)cc1 18%
CC(C)NCC(O)COCCOc1ccc(Cl)cc1 (stereo not given) -1.4%
CN(C)CCCNc1ncnc2oc(-c3ccccc3)c(-c3ccccc3)c12 10.3%
COc1ccccc1NC(=O)Cn1c(C)nc2c(sc(=S)n2Cc2ccco2)c1=O 8.75%
COC(=O)[C@H]1C[C@H]1[C@@H](NC(=O)c1ccc[nH]1)c1ccccc1 -1.4%
CC(=O)c1ccc(N2CCN(CC(=O)NCc3ccccc3)CC2)cc1 6.75%
CN(Cc1ccccc1)c1nc2c(c(=O)[nH]c(=O)n2C)n1CCOc1ccccc1 13.5%
Cc1ccc2c(nc3s/c(=C\c4ccc(-c5ccccc5C(=O)O)o4)c(=O)n32)c1C 19.4%
O=c1/c(=C/c2ccccn2)sc2nc3ccccc3n12 6.92%
CC1(C)OC(=O)C(=CNCCc2ccc(O)cc2)C(=O)O1 17.2%
CC1(C)CC(=O)C(N=Nc2ccc(-c3ccccc3)cc2)=C(O)C1 9.24%
O=C(Cn1nnc(-c2ccc(Cl)cc2)n1)NC1CCS(=O)(=O)C1 (stereo not given) 9.8%
O=c1c2c([N+](=O)[O-])cc([N+](=O)[O-])cc2sn1Cc1ccccc1 31%
N#Cc1c(N)n(Cc2ccccc2)c(=O)c2cc([N+](=O)[O-])ccc12 9.07%
O=[N+]([O-])c1ccc(S(=O)Cc2ccccc2)c([N+](=O)[O-])c1 (stereo not given) 4.1%
O=C1c2ccc([N+](=O)[O-])cc2S(=O)(=O)N1Cc1ccccc1 11.7%
CCOC(=O)C(=CNc1ccc(O)c(C(=O)OC)c1)C(=O)OCC 17%
Cc1c(C(=O)COC(C)(C)C)[nH]c2ccccc12 8.87%
O=C(NNC1OC(CO)C(O)C(O)C1O)c1cccc(Br)c1 (stereo not given) 0.41%
CC(=O)Nc1ccc(N/C=C/C(=O)C(C)(C)C)cc1 7.27%
COc1ccc(N/C=C/C(=O)C(C)(C)C)cc1 16.3%
O=C(O)CCCn1ccc2cc(S(=O)(=O)N3CCCC3)ccc21 4.17%
CC1CCN(CCCOc2ccc(Cl)cc2Br)CC1 20.7%
Cc1cc(Br)ccc1OCCN1CCCC1 31.4%
Clc1ccc(OCCCN2CCCCC2)c(Br)c1 27.6%
Cc1cc(Br)ccc1OCCOCCN1CCCC1 21.4%
COC(=O)C1C(O)=C(C=Nc2ccccc2)C(=O)CC1(C)C (stereo not given) -0.8%
COC(=O)C1C(O)=C(C=Nc2ccc3ccccc3c2)C(=O)CC1(C)C (stereo not given) 4.62%
CCCC(=Nc1ccccc1)C1=C(O)C(C(=O)OC)C(C)(C)CC1=O (stereo not given) -1.06%
CCCC(=O)C1=C(O)C(C(=O)OC)C(C)(C)CC1=Nc1ccc(N)cc1 (stereo not given) 7.34%
CCC(=NCc1ccccc1)C1=C(O)C(C(=O)OC)C(C)(C)CC1=O (stereo not given) 2.32%
CCCCC(=Nc1ccc(N)cc1)C1=C(O)C(C(=O)OC)C(C)(C)CC1=O (stereo not given) 28.1%
CC(C)Cn1c(N)c(/C=N/NC(=O)c2ccc(Cl)cc2)c(=O)n(C)c1=O 14.9%
Cc1cccc(CNc2ccc(C(CC(N)=O)NC(=O)c3ccccc3)cc2[N+](=O)[O-])c1 (stereo not given) -3.89%
O=C(CSc1nccn1-c1ccc(Cl)cc1)N1CCCc2ccccc21 4.77%
Cc1ccc(NC(=O)N2CCCc3ccccc32)cc1C 3.97%
Cc1ccc2nc(C)cc(C(=O)OCC(=O)Nc3cccnc3Cl)c2c1 5.5%
COC(=O)c1ccc(Oc2coc3cc(OCc4ccc([N+](=O)[O-])cc4)ccc3c2=O)cc1 -3.99%
CCN1CCN(CCNC(=O)Cn2c(=O)c3cccn3c3ccc(F)cc32)CC1 13.8%
C#CCNC(=O)C1=C[C@@H](C2CCCCC2)C[C@@H](OCCCCO)O1 6.51%
C=CCn1c(SCCNC(C)=O)nc2cc(-c3ccccc3)sc2c1=O -6.43%
CCN(CC)CCOC(=O)/C=C/c1ccccc1 8.82%
CCN(CC)C(=O)/C=C/c1ccccc1 10.4%
COc1cccc(CNC(=O)CCC2CCCN(C(=O)c3ccc(C)nc3)C2)c1 (stereo not given) -7.59%
CN1C(=O)S/C(=C\c2ccccc2OCc2ccc(C(=O)O)cc2)C1=O 7.03%
O=C1NC(=S)N/C1=C\c1ccccc1OCc1ccc(C(=O)O)cc1 7.81%
CCCCC(=O)Nc1nn(CC(C)C)c2nc3ccccc3cc12 -1.14%
OCCN(Cc1ccccc1)Cc1cccc(C(F)(F)F)c1 16.5%
CCOc1cccc(CN2CCN(c3cccc(C(F)(F)F)c3)CC2)c1O 0.147%
FC(F)(F)c1cccc(N2CCc3cn[nH]c32)c1 12.6%
Cc1cc(=O)c(C(=O)O)nn1-c1cccc(C(F)(F)F)c1 6.55%
Cc1nnc2ccc(N3CCN(c4cccc(C(F)(F)F)c4)CC3)nn12 5.89%
Cc1cccc(N2N=C(C(=O)O)CCC2=O)c1 -5.61%
Cc1cccc(N2C(=O)CCC2=O)c1 7.43%
COCC(=O)N1CCN(c2cccc(C(F)(F)F)c2)CC1 4.48%
COC(=O)c1sccc1NC(=O)CN(C)NS(=O)(=O)c1ccc([N+](=O)[O-])cc1 -4.11%
CNC(=S)NCCCc1ccccc1 8.61%
C/C=C(\C)C(=O)OC1[C@H](OC(C)=O)C2(CO)C(CC1(C)C)C1=CCC3C4(C)CCC(O[C@@H]5O[C@H](C(=O)O)[C@@H](O[C@@H]6O[C@H](CO)[C@@H](O)[C@H](O)[C@H]6O)[C@H](O)[C@H]5O[C@H]5O[C@H](CO)[C@@H](O)[C@H](O)[C@H]5O)[C@](C)(CO)C4CCC3(C)[C@]1(C)C[C@H]2O (stereo not given in full) 1.06%
COCCOC1CCN(C(=O)C2CCC(=O)N(CCc3ccccc3)C2)CC1 (stereo not given) 9.57%
CCC(=O)c1ccc(CCCCCC(=O)O)s1 3.88%
O=C(O)/C=C/C(=O)Nc1ccccc1SC(F)(F)F -1%
COc1ccc([N+](=O)[O-])cc1N(CC(=O)NCCCOC(C)C)S(C)(=O)=O 7.79%
Cc1ccc(C)c(NC(=O)C2CCCN(c3cnccn3)C2)c1 (stereo not given) 14.2%
C/C(=N\NC(=O)c1cccc(N/N=C(\C)c2ccccc2)c1)c1ccccc1 0.42%
C/C(=N\NC(=O)c1cc(O)ccc1O)c1cccc(NC(=O)c2cccc(Cl)c2)c1 25.5%
O=C(CCC1CCCN(C(=O)c2cncs2)C1)NCc1ccc(F)c(F)c1 (stereo not given) 4.71%
CC(C)Sc1nc2ccsc2c(=O)[nH]1 8.22%
O=C(CC1CCCC1)Nc1ccc(Cl)c(S(=O)(=O)N2CCOCC2)c1 1.97%
Cc1ccnc(NC(=S)NC(=O)/C=C/c2ccc(Cl)cc2)c1 3.91%
CCOCCCn1c(SCc2ccccc2)nnc1-c1ccncc1 7.47%
CN(C)CCCn1c(SCc2c(Cl)cccc2Cl)nnc1-c1ccncc1 25.2%
Cc1cc(C)cc(NC(=O)c2cc3c(=O)n4ccccc4nc3s2)c1 7.35%
CC(C)(C)NC(=O)COC(=O)c1ccc(Cl)nc1 2.54%
COc1ccc([C@H]2CN(c3ccccc3)C(=O)[C@@H]2CC(=O)Nc2ccccc2)cc1 9.26%
COc1ccc(NC(=O)C[C@H]2C(=O)N(c3ccc(Br)cc3)C[C@@H]2c2ccc(OC)cc2)cc1 15.9%
